# Results from the OligoGym collection.
# Tests used:
# Assay in all cases: pooled miR-30 sensor sort-seq; sequence = guide strand
# Details in all cases: shRNA
# IL16 = biological target: IL16
# IL13RA1 = biological target: IL13RA1
# IL12RB2 = biological target: IL12RB2
# IL10 = biological target: IL10
# IL7 = biological target: IL7
# IPO9 = biological target: IPO9
# ITFG1 = biological target: ITFG1
# JAM3 = biological target: JAM3
# KCND2 = biological target: KCND2
# KCNK6 = biological target: KCNK6
# KCNRG = biological target: KCNRG
# KIAA0101 = biological target: KIAA0101
# KIAA0319 = biological target: KIAA0319
# KIAA0368 = biological target: KIAA0368
# KHDRBS3 = biological target: KHDRBS3
# KIAA0564 = biological target: KIAA0564
# KIF25 = biological target: KIF25
# KPRP = biological target: KPRP
# KRT86 = biological target: KRT86
# L1TD1 = biological target: L1TD1
# LARP1B = biological target: LARP1B
# Note: reference of the scale not given here.
sequence,measurement,setting,value
TTCATGAAGAATATCCTCCTAC,sensor-assay potency score (higher = more potent),IL16,0.448
TTTCTTATCTTGTTTGTCGCCA,sensor-assay potency score (higher = more potent),IL13RA1,0.315
TTTTGCTTTAATCAACAGCCAC,sensor-assay potency score (higher = more potent),IL12RB2,-1.02
TTCTCCAGTGTCACCGTGCAGA,sensor-assay potency score (higher = more potent),IL16,-0.677
TTCCTTGTGACAATCACAGCTT,sensor-assay potency score (higher = more potent),IL16,0.571
TTAGCTGTAGAGTATACTCAGT,sensor-assay potency score (higher = more potent),IL12RB2,-0.26
TTGAATTTGCTGCAGACACAGC,sensor-assay potency score (higher = more potent),IL12RB2,-0.876
TTGACCATTATTTGGACACTGT,sensor-assay potency score (higher = more potent),IL13RA1,0.157
TTCCATGTCCATATTACTGTGC,sensor-assay potency score (higher = more potent),IL13RA1,-0.274
TTTCACAGGGAAGAAATCGATG,sensor-assay potency score (higher = more potent),IL10,-0.836
TTAACCATATTCCAGAGCCTGC,sensor-assay potency score (higher = more potent),IL12RB2,-1.49
TTGCTTCTCATAGATGTCGTAC,sensor-assay potency score (higher = more potent),IL13RA1,-0.044
AAGAAAGTCTTCACTCTGCTGA,sensor-assay potency score (higher = more potent),IL10,0.0469
TTGATTCTTCTGTCAAACTTGT,sensor-assay potency score (higher = more potent),IL12RB2,0.0343
TTCTACAGAAACATCACTGGCT,sensor-assay potency score (higher = more potent),IL16,0.755
TTGTTCAAAACTGGAATCCTTC,sensor-assay potency score (higher = more potent),IL13RA1,-0.391
TTTGACTCTTATTCTGACTGTG,sensor-assay potency score (higher = more potent),IL13RA1,0.568
TACCAGACATCTAACATCCCAG,sensor-assay potency score (higher = more potent),IL12RB2,-0.395
ATCTTCTCCAGTGTCACCGTGC,sensor-assay potency score (higher = more potent),IL16,-0.369
TTGAATTTCATCACTATTGATA,sensor-assay potency score (higher = more potent),IL12RB2,-0.279
TTGGTCTCGAAGTTCCCGCAGC,sensor-assay potency score (higher = more potent),IL16,-0.85
TACAGAGTCGGTTTCCTCCTTG,sensor-assay potency score (higher = more potent),IL13RA1,0.15
TAGTAGAGAGTATAGTTAGTGT,sensor-assay potency score (higher = more potent),IL13RA1,-0.663
TTTGCTTTAATCAACAGCCACG,sensor-assay potency score (higher = more potent),IL12RB2,-1.11
TTGACTCTTATTCTGACTGTGT,sensor-assay potency score (higher = more potent),IL13RA1,0.685
ATAGACTACAATTTGAGCTGGC,sensor-assay potency score (higher = more potent),IL13RA1,0.897
TTGTCTACTGTAGTCAATGTGC,sensor-assay potency score (higher = more potent),IL12RB2,-0.32
TTCTGGAGCAACACCAACGAAG,sensor-assay potency score (higher = more potent),IL12RB2,-0.95
TTTTCTATCAGCACTACAGAGT,sensor-assay potency score (higher = more potent),IL13RA1,-0.723
TTGATGAAGATGTCAAACTCAC,sensor-assay potency score (higher = more potent),IL10,-0.225
TTGTAATAGTCTCTTTAGGAAA,sensor-assay potency score (higher = more potent),IL7,-1.6
TATAGGAGAATGTATCATCATC,sensor-assay potency score (higher = more potent),IPO9,-0.789
TTCGTATAGATTTTTCTCCAGA,sensor-assay potency score (higher = more potent),ITFG1,-0.843
TTTATCTTCACAGCCTGGCAGT,sensor-assay potency score (higher = more potent),ITFG1,-0.637
TGAGTGTCTAGCTCTGTCCGAG,sensor-assay potency score (higher = more potent),JAM3,-0.68
TTGTTGATGAAGTAGCCACGTC,sensor-assay potency score (higher = more potent),JAM3,-0.698
TTACTGAGTAAACCATTCCGTT,sensor-assay potency score (higher = more potent),KCND2,-1.06
TTTGTCTGCTCGTTGATTCTGG,sensor-assay potency score (higher = more potent),KCND2,-0.31
TCGGAGCCTGGCTTCGTGCGGC,sensor-assay potency score (higher = more potent),KCNK6,-0.634
TAGAAGGCATCCAAGAAGCTCC,sensor-assay potency score (higher = more potent),KCNK6,-0.185
TATGATGATAGTCTCTGGTTTT,sensor-assay potency score (higher = more potent),KCNRG,-0.744
TTTTGTCTTCAGAAGATACTGT,sensor-assay potency score (higher = more potent),KCNRG,0.229
TTCCTTTTTGCCACTTGGGAGT,sensor-assay potency score (higher = more potent),KIAA0101,-1.06
TACATAAAACACAATCACGGTG,sensor-assay potency score (higher = more potent),KIAA0319,-0.47
TTCAGGAATCTGATTCTCTTTT,sensor-assay potency score (higher = more potent),KIAA0101,-0.732
TTTATTTCTATTAACAAGCATC,sensor-assay potency score (higher = more potent),KIAA0319,-1.13
TTCTGTAGCACTCTGAATGAGT,sensor-assay potency score (higher = more potent),KIAA0368,-0.327
TTATAATTAGGTTATCTCCAGC,sensor-assay potency score (higher = more potent),KIAA0319,-0.767
AAATGTATAATCTCCTTCCTGC,sensor-assay potency score (higher = more potent),KIAA0319,0.3
TTTTTCAGAATCTTTAGGGGAC,sensor-assay potency score (higher = more potent),KIAA0101,0.436
TTCAGCAGCTTTGAGAACCTTG,sensor-assay potency score (higher = more potent),KIAA0319,-0.33
ATTTGTGTGATCAGGTTGCAAA,sensor-assay potency score (higher = more potent),KIAA0101,-1.36
TTCACTAGAAACAGTGACTTTG,sensor-assay potency score (higher = more potent),KIAA0319,-0.766
TTATGGTGTGATTTGGTCCTGC,sensor-assay potency score (higher = more potent),KIAA0319,0.156
TTCTCTTCTATGAAGGGCCCGT,sensor-assay potency score (higher = more potent),KIAA0319,-0.659
TAGTCCACTCTTCTTGCCCGTA,sensor-assay potency score (higher = more potent),KHDRBS3,-0.553
TTCTTTTTCATCATTTGTGTGA,sensor-assay potency score (higher = more potent),KIAA0101,-0.441
TTACATTCTAGAATACCAGGGT,sensor-assay potency score (higher = more potent),KIAA0101,1.19
TTTCACTAGAAACAGTGACTTT,sensor-assay potency score (higher = more potent),KIAA0319,-0.974
TAACAACTTAAGTTGGTCCTTG,sensor-assay potency score (higher = more potent),KIAA0564,0.426
TTCACCTTGGTAGTCTGTGGGG,sensor-assay potency score (higher = more potent),KIAA0319,-0.629
TTTGCTTTTCCTAAGCCACTGC,sensor-assay potency score (higher = more potent),KIAA0101,0.846
TTGAATAGCAAGTCGAGTCTCA,sensor-assay potency score (higher = more potent),KIAA0368,0.314
TAAGAGTTTGCTTGTGTCCTTG,sensor-assay potency score (higher = more potent),KIAA0319,0.184
TTAACTTGACTCTTGTACTGAC,sensor-assay potency score (higher = more potent),KIAA0368,0.576
TTTATTTAAAATCACATCCAAC,sensor-assay potency score (higher = more potent),KIAA0368,-1.25
TATTCTGTAATTGTTCATCTGT,sensor-assay potency score (higher = more potent),KIAA0368,0.659
TTCCTAAGCCACTGCTTCCTGC,sensor-assay potency score (higher = more potent),KIAA0101,-1.25
TAGTCTTTGCTTATTGTCCTTG,sensor-assay potency score (higher = more potent),KIAA0564,-0.514
TTTTCTTGCTCTGTCGCCCGGA,sensor-assay potency score (higher = more potent),KIAA0368,0.627
TTCATCATTTGTGTGATCAGGT,sensor-assay potency score (higher = more potent),KIAA0101,1.01
TTATTTTCAGCTTTCCTCGATG,sensor-assay potency score (higher = more potent),KIAA0101,-0.0942
TTTTGTAGTCTTTATAAGCTGT,sensor-assay potency score (higher = more potent),KIAA0368,-0.31
TTTAACTTGACTCTTGTACTGA,sensor-assay potency score (higher = more potent),KIAA0368,0.641
TTCTGAATCACACTGTTCCGAT,sensor-assay potency score (higher = more potent),KIAA0368,-0.203
TCTTTGTAGAACACCAGCCAGT,sensor-assay potency score (higher = more potent),KIAA0564,-0.952
TAAAACACAATCACGGTGCTGA,sensor-assay potency score (higher = more potent),KIAA0319,1.15
TAGAACATCCAGCACAGTCAGG,sensor-assay potency score (higher = more potent),KIAA0564,-1.28
TTTGATGCAACATCTTGGCTAA,sensor-assay potency score (higher = more potent),KIAA0368,0.354
TTGTATTTGACATTCTCTTTGC,sensor-assay potency score (higher = more potent),KIAA0368,-0.267
TAAACATATATCTTTAACCATG,sensor-assay potency score (higher = more potent),KIAA0564,-1.59
TTGAATTTGTATTTGTACCAAA,sensor-assay potency score (higher = more potent),KIAA0368,-0.672
ATTATTGTAAACTTCCACTATG,sensor-assay potency score (higher = more potent),KIF25,-0.786
AACCTCTGTCCGTCCATCCTTG,sensor-assay potency score (higher = more potent),KIF25,-0.841
AATCTCAACAGGACACCTCTGT,sensor-assay potency score (higher = more potent),KPRP,0.644
TACTGAGGGAAACAGCTGCTGT,sensor-assay potency score (higher = more potent),KPRP,-0.994
TCCAGCTCGGCCAACTTGCAGC,sensor-assay potency score (higher = more potent),KRT86,-1.89
TTGGATGTTAGTTCTTCTGTGT,sensor-assay potency score (higher = more potent),L1TD1,0.173
TGATCTTACAACATCTAAGTGG,sensor-assay potency score (higher = more potent),LARP1B,-0.00509
TAGTAATACATCATACTGGTAT,sensor-assay potency score (higher = more potent),LARP1B,-0.0186
